Values joined by “and” are separate entries in the source; they are usually repeats but may differ in a detail not shown here. Identical values can stand only once. Active and inactive are the calls of the source.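 How the source made its calls: active means fitted half-maximal concentration AC50 at or below ten times the highest valid tested dose, with signal falling as DNA is displaced (actives reach about 34 µM in these data); inconclusive means flat fit at moderate signal loss, or poor fit quality; inactive means the rest, including signal rising instead of falling.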

As a reminder, the AC50 is the midpoint of the concentration-response curve, whichever way the signal moves.

The assay is described as follows: DNA intercalators displacing acridine orange, dose response, artefact control for KSHV LANA DNA-binding inhibitor project, biochemical, fluorescence polarization, cherry-picked samples, set 2 (AID 504727). Conditions: AC50: Acridine orange-DNA displacement; series mostly up to 35 µM. For orientation: Fluorescence polarisation rises when a labelled molecule tumbles more slowly, as on binding a larger partner.
As for `Cc1c(C#N)c(=O)c(-[n+]2ccccc2)c([S-])n1-c1ccc(Cl)cc1`, the AC50 result is “inactive”.

Regarding `Cc1ccc2cccc(OCC(=O)NCCC3=CCCCC3)c2n1`, the AC50 result was “inactive”.

For the compound `O=C(Nc1ccc(Br)cn1)c1cccc2ccccc12`, the AC50 entry is “inactive”.

On to `C[n+]1c2cc(N)ccc2cc2ccc(N)cc21`, for which the half-maximal activity concentration (AC50) was 1.66 µM (active) and 2.31 µM (active).

Turning to `O=S(=O)(O)c1cc(O)c(N=Nc2ccc(O)cc2O)c2ccccc12`, the AC50 entry is “inactive”.

Turning to `COc1ccc(CCNC(=O)CCCNC(=O)Cn2cnc3sc(C)c(C)c3c2=O)cc1OC`, the AC50 entry was “inactive”.

Turning to `COc1ccc2c3c(cccc13)C(=O)CC2`, the AC50 was 6.92 µM (active).

On to `COc1cccc2c1C(=O)c1c(O)c3c(c(O)c1C2=O)C[C@@](O)(C(=O)CO)C[C@@H]3O[C@H]1C[C@H](N)[C@H](O)[C@H](C)O1`, for which the AC50 was 2.4 µM (active).

Turning to `O=C1/C(=C/c2ccco2)SC(=S)N1c1cccnc1`, the AC50 entry is “inactive”.

Consider `Cc1[nH][nH]c(=O)c1C(c1ccc(-c2ccc(Cl)c(C(=O)O)c2)o1)c1c(C)[nH][nH]c1=O`, for which the AC50 entry was “inactive”.

In the case of `O=C(CN1CCN(C(=O)CNC(=O)c2ccc3c(c2)OCO3)CC1)Nc1ccc(F)cc1`, the AC50 result was “inactive”.

As for `Cc1c(Cl)cccc1NS(=O)(=O)c1ccc2c(c1)C1C=CCC1C(c1ccc(C(=O)O)cc1)N2` (stereo not drawn), the AC50 entry is “inactive”.

With `CC(C)N(C(=S)Nc1cccnc1)c1ccccc1`, the AC50 entry is “inactive”.

For `COc1cc(C(=O)O)cc(NC(=O)c2ccco2)c1OC`, the AC50 entry was “inactive”.

Consider `COC(=O)Cn1c(=NC(=O)c2sc3ccccc3c2Cl)sc2cc(S(N)(=O)=O)ccc21`, for which the AC50 result is “inactive”.

As to `O=C(OCCN1C(=O)c2cccc3c(N4CCOCC4)ccc(c23)C1=O)c1ccc(Cl)cc1`, the AC50 was 18.5 µM (active).

Turning to `O=C1c2ccccc2C(Nc2ccc3c(c2)OCCO3)N1Cc1ccc2c(c1)OCO2` (stereo not drawn), the AC50 entry is “inactive”.

For `Nc1ccc2c3c(cccc13)C(=O)N(c1ccccc1)C2=O`, the AC50 was 3.91 µM (active).

As to `O=C(CN1C(=O)/C(=C/c2ccco2)SC1=S)Nc1ccc(O)c(C(=O)O)c1`, the AC50 result was “inactive”.

Turning to `COC(=O)c1c(C)oc2ccc(N(C(C)=O)S(=O)(=O)c3ccccc3)cc12`, the AC50 result is “inactive”.

With `Cc1ccc(C(=O)c2coc3ccc(O)c(Cl)c23)cc1`, the AC50 entry is “inactive”.

As to `COc1cccc(OCCNc2ccc([N+](=O)[O-])cn2)c1`, the AC50 result was “inactive”.

As to `COCCCNc1c2c3c(cccc3[nH]c1=O)C(=O)c1ccccc1-2`, the AC50 was 0.63 µM (active).

In the case of `c1ccc(-c2cn3nc(-c4ccccc4)c(-c4ccccc4)nc3n2)cc1`, the AC50 was 23 µM (active).

In the case of `COc1cccc(C2CC(=O)Nc3cc4c(cc32)CCC4)c1` (stereo not drawn), the AC50 entry is “inactive”.

Regarding `CCCCn1nc(CC(=O)O)c2ccccc2c1=O`, the AC50 result is “inactive”.

Consider `CC(C)=C[C@@H]1C[C@H](C)[C@H]2CC[C@H](C)c3c(O[C@@H]4O[C@@H](C)[C@@H](O)[C@@H](O)[C@@H]4O)c(O)c(C)c1c32`, for which the AC50 entry is “inactive”.

As to `CC(=O)Oc1ccc2c(c1)Oc1cc(OC(C)=O)ccc1C21OC(=O)c2ccccc21`, the AC50 is 8.39 µM (active).

For the compound `COC(=O)c1ccccc1OCC(=O)N1CCN(c2ccc(Cl)cc2)CC1`, the AC50 entry was “inactive”.

Turning to `O=C(O)CC(C(=O)O)N1C(=O)/C(=C/C=C/c2ccco2)SC1=S` (stereo not drawn), the AC50 entry was “inactive”.

Consider `Cc1cc(C)n(CCC(=O)N/N=C/c2ccc(O)cc2O)n1`, for which the AC50 result was “inactive”.

On to `CC(C)c1ccc(CNc2ccc([N+](=O)[O-])cn2)cc1`, for which the AC50 entry was “inactive”.

With `O=C(/C=N/NC(=O)c1ccc(Cl)cc1Cl)c1ccccc1`, the AC50 entry was “inactive”.

Turning to `NNC(=O)CC1=NNC(=O)C1`, the AC50 entry was “inactive”.

As to `COc1ccc(S(=O)(=O)N2CCC(C(=O)N3CCCCC3)CC2)cc1`, the AC50 result was “inactive”.

Turning to `CN1CCN(CCCNC(=O)c2cc3c(-c4ccc(Cl)cc4)nn(C)c3s2)CC1`, the AC50 result was “inactive”.

Consider `CCN(c1ccc(C)cc1C)S(=O)(=O)c1nnc(NC(=O)c2ccco2)s1`, for which the AC50 result is “inactive”.

Turning to `CCOC(=O)N1CCN(C(=S)NC(=O)c2cccc(OC)c2)CC1`, the AC50 result is “inactive”.

Values taken from PubChem BioAssay AID504727 (Broad Institute, 2011).
